Screening results from PubChem.
Ba/F3 V617F tox: lowers viability of Ba/F3 cells expressing EpoR and JAK2V617F; ATP luminescence; inhibition, % at 5.6 µM; 1.1% of 220,000 active;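 active = inhibition above the campaign mean plus 3 SD over all tested compounds, cut at about 24% in these data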;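 also: cytokine-independent growth of Ba/F3 cells driven by EpoR plus mutant JAK2; 0% = DMSO-treated cells and 100% = JAK inhibitor I control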
IEC-6 cytotox: IEC-6 cytotoxicity, counter-screen for KLF5 inhibitors; inhibition, % at 5 µM; luminescence viability; 0.78% of 290,000 active;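 also: 0% = plate median of test compound wells and 100% = cytotoxic reference compound wells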
BaF3 tox: parental Ba/F3 viability inhibition as JAK2V617F counter-screen; CellTiter-Glo ATP luminescence; inhibition, % at 5.6 µM; 1.1% of 220,000 active; AID 1486;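 active = inhibition above a per-campaign cutoff, the mean inhibition of all tested compounds plus 3 SD, cut at about 27% in these data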;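 also: 0% = DMSO wells and 100% = JAK Inhibitor I control wells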
aSyn 5UTR inh: 5' untranslated region of α-synuclein, MLPCN primary screen | alpha-synuclein 5'UTR reporter, inhibitor activity | inhibition, % (tested at 7.5 µM) | 0.82% of 300,000 active | AID 1813; in the data active = inhibition above about 60%;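 also: H4 neuroglioblastoma cells stably carrying SNCA 5'UTR luciferase fusion; 0% = DMSO wells and 100% = positive control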
KLF5 inhibitor: kruppel-like factor 5 inhibition; 0.23% of 290,000 active; inhibition, % at 5 µM; DLD-1 KLF5 promoter-luciferase reporter, luminescence;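 active = inhibition above a per-plate limit of that plate's mean compound inhibition plus 3 SD, cut at about 60% in these data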;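 also: 0% = DMSO wells and 100% = LY294002 at 200 µM; higher means less KLF5 promoter-driven luciferase light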
APP 5UTR inh: APP translation inhibition; AID 1285; 0.82% of 190,000 active; SH-SY5Y APP 5'UTR-luciferase reporter, luminescence; inhibition, % at 2 µM;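 active = inhibition above a set limit, derived from the sample mean plus 3 SD, cut at about 45% in these data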
IEC-6 cytotox cf: IEC-6 cytotoxicity, confirmation assay | IEC-6 rat intestinal epithelial viability, luminescence | 63% of 1,900 active | inhibition, % at 5 µM | shares compounds with IEC-6 cytotox;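 also: 0% = vehicle and 100% = reference cytotoxic drug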
* hit, by the source's call; . = not tested or not shown. Rows were chosen to be rich in hits. Some 2.2% of all compounds tested hit in one or more screens of this group. Rule as the data show it, unless noted: active = inhibition above about 22%; inactive = the rest.

SMILES | Ba/F3 V617F tox | IEC-6 cytotox | BaF3 tox | aSyn 5UTR inh | KLF5 inhibitor | APP 5UTR inh | IEC-6 cytotox cf
Cc1ccn2c(C(=O)CSc3ccccc3Cl)c(C)nc2c1 | -4 | 40* | 0 | 15 | 2 | -5 | 38*
CC(C)n1cc(NC(=O)c2cc(-c3ccccc3)on2)cn1 | 41* | 64* | 28* | -218 | -3 | 77* | 46*
COc1ccc2cc1Oc1ccc(cc1)C[C@H]1c3cc(c(OC)cc3CCN1C)Oc1c(OC)c(OC)cc3c1[C@H](C2)N(C)CC3 | . | . | . | 36 | . | . | .
CCCC(C)C(=O)Nc1nnc(CCc2ccccc2)s1 (stereo not given) | . | 0 | . | 5 | -5 | . | .
CCCNC(=O)c1cc2c3ccccc3n(C)c2s1 | -1 | 5 | 8 | -46 | -6 | . | .
CC(=O)Nc1ccc(NS(=O)(=O)c2cc(-c3cnc(C4CC4)o3)ccc2C)cc1 | . | 23* | . | -7 | -42 | . | 24*
O=C(CSc1ncnc2nc[nH]c12)c1ccc(Cl)cc1 | . | 41* | . | 14 | -14 | . | 23*
C/C(=N/NC(=O)CN(c1ccccc1)S(=O)(=O)c1ccccc1)c1ccccc1O | . | 46* | . | -7 | 22 | . | 38*
Cc1ccc(C)c(NC(=O)CSc2ncnc3nc[nH]c23)c1 | 3 | 1 | 5 | 23 | -23 | -12 | .
c1ccc(-c2ccc(-c3ccncn3)cc2)cc1 | . | . | . | -78 | . | . | .
CCOC(=O)Nc1nc(-c2ccccc2)c(C(=O)c2ccc(Cl)cc2)s1 | 73* | 86* | 77* | 114* | 59 | 94* | 57*
CCOC(=O)c1c(-c2ccc(OC)cc2)oc2cc(Br)c(O)cc12 | . | -4 | . | 25 | -16 | . | .
O=C(O)CSc1nnc(-c2ccc3c(c2)OCO3)o1 | -1 | -2 | 7 | 10 | -5 | -17 | .
N#C/C(=C(/O)c1ccc(Br)s1)c1nc2ccccc2[nH]1 | . | 34* | . | -53 | 8 | . | 46*
CN1CCN(c2ccc([N+](=O)[O-])cc2C(=O)c2ccc(Cl)cc2)CC1 | -3 | 49* | 4 | 37 | 0 | 6 | 50*
CCOC(=O)C1CCN(S(=O)(=O)c2cccc3nonc23)CC1 | 1 | -2 | 5 | 15 | -9 | -7 | .
CC(=O)c1c(C)oc2ccc(N(C(C)=O)S(=O)(=O)c3ccc(F)cc3C)cc12 | . | 3 | . | 6 | -10 | . | .
CCN(CC)c1ccc(/C=N/NC(=O)c2nnn(-c3nonc3N)c2C(C)C)c(O)c1 | . | 97* | . | 92* | 50 | . | 68*
COc1cccc(-c2cc(=O)c3cc(NC(=O)c4ccc(N(C)C)cc4)ccc3[nH]2)c1 | 91* | 71* | 97* | 115* | 35 | 92* | 71*
O=C(NCc1cccnc1)c1cccs1 | 1 | 2 | 4 | 10 | 14 | 8 | .
Cc1ccc(NC(=O)c2cc(-n3cnnc3)ccc2Cl)cc1 | -2 | -2 | 3 | -12 | -18 | 7 | .
CCOC(=O)c1[nH]c(C)c(C(=O)Nc2ccc(C)cc2C)c1C | 59* | 51* | 52* | -28 | 38 | 70* | 48*
Cc1nc(N2CCN(C)CC2)c2sc(=S)n(-c3ccccc3)c2n1 | 5 | -1 | 5 | -31 | -23 | -11 | .
COc1ccc(NC(=S)N2CCCCCC2)cc1OC | 1 | 2 | 3 | -35 | 0 | -12 | .
C=CCn1c(SCC(=O)c2cccs2)nc2sc(C)c(C)c2c1=O | 6 | 68* | 7 | 40 | -12 | 11 | 46*
SMILES | Ba/F3 V617F tox | IEC-6 cytotox | BaF3 tox | aSyn 5UTR inh | KLF5 inhibitor | APP 5UTR inh | IEC-6 cytotox cf
Cc1cccc(S(=O)Cc2ccc(C(=O)N3CCN(C(=O)c4ccco4)CC3)o2)c1 (stereo not given) | . | 0 | . | -7 | -16 | . | .
Oc1ccc(-c2cnc(-c3ccc(O)cc3)nc2)cc1 | . | 41* | . | -29 | 10 | . | 14
O=C1CN(C(=O)c2cccc(Br)c2)c2ccccc2N1 | . | 38* | . | -85 | 4 | . | 10
CCOc1ccc(-c2nc(CSCC(=O)NC3CC3)c(C)o2)cc1 | . | 6 | . | 31 | 28 | . | .
Cc1nnc(SCC(=O)Nc2ccc([N+](=O)[O-])cc2)n1C | . | -5 | . | -12 | -15 | . | .
COc1ccc(-c2cn(-c3ccc(OC)cc3)c3[n+]2-c2ccccc2CC3)cc1 | 95* | 25* | 77* | 0 | -31 | -4 | 26*
